Compounds without any hit were thinned out: in the full panel of roughly 79,000, 15% have a hit. Unmarked numbers belong to inactive results. Calls of active or inactive are those of the source. Cut-off read from the data, not from the text of the source: active = growth inhibition above about 70%; inactive = the rest.
Columns and labels:
[1] = NCI Yeast Anticancer Drug Screen. Data for the rad50 strain (AID 155);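 note: 0% = growth of vehicle-only cultures of the same strain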; conditions: S. cerevisiae rad50 strain growth inhibition; at 50.0 µM; stronger effect = higher value
Summary of the method: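 Vehicle-treated cultures provide the reference for the growth inhibition reported for compound-exposed, repair-deficient yeast.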

[2] = NCI Yeast Anticancer Drug Screen. Data for the mec2-1 strain (AID 157); conditions: S. cerevisiae mec2-1 strain, at 50.0 µM, stronger effect = higher value
Summary of the method: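 Using mec2-1 yeast: add compound, measure growth, express inhibition versus vehicle-treated cultures.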

[3] = NCI Yeast Anticancer Drug Screen. Data for the sgs1 mgt1 strain (AID 161);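 note: 0% = growth of cultures given vehicle only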; conditions: S. cerevisiae sgs1 mgt1 strain, at 50.0 µM, stronger effect = higher value
Summary of the method: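 This yeast growth screen uses a strain with defined DNA-repair lesions; compound-treated growth is compared with vehicle-treated growth.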

[4] = NCI Yeast Anticancer Drug Screen. Data for the cln2 rad14 strain (AID 165);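 note: 0% = growth equal to vehicle treated cultures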; conditions: S. cerevisiae cln2 rad14 strain, at 50.0 µM, stronger effect = higher value
Summary of the method: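 Yeast strain cln2 rad14, bearing defects in cell cycle control and DNA repair, serves as the test system; values reflect growth inhibition compared with vehicle.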

[5] = NCI Yeast Anticancer Drug Screen. Data for the bub3 strain (AID 167); conditions: S. cerevisiae bub3 mutant strain, at 50.0 µM, stronger effect = higher value
Summary of the method: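 Mutant yeast screening strain plus compound; vehicle-treated cultures serve as the 0% inhibition reference.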

[6] = NCI Yeast Anticancer Drug Screen. Data for the mlh1 rad18 strain (AID 175); conditions: S. cerevisiae mlh1 rad18 strain growth inhibition; at 50.0 µM; stronger effect = higher value
Summary of the method: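 Steps: expose repair-defective yeast to compound; measure growth; express inhibition against vehicle-treated controls.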

| SMILES | growth inhibition [1] | growth inhibition [2] | growth inhibition [3] | growth inhibition [4] | growth inhibition [5] | growth inhibition [6] |
| --- | --- | --- | --- | --- | --- | --- |
| COc1cc2c(c(OC)c1OC)CC1c3c(cc4c(c3-2)OCO4)CCN1C (stereo unspecified) | -5.85% | -31.5% | -18.1% | 13.7% | 2.1% | -17.3% |
| OC1C2CCC1C(N1CCOCC1)CC2 (stereo unspecified) | 0.25% | 3.85% | 8.05% | -7.15% | 18.5% | 5.5% |
| [CH3][Hg][O]C(C)=O | 99.5% (active) | 99.9% (active) | 99.7% (active) | 99.5% (active) | 99.7% (active) | 99.7% (active) |
| Cc1cccnc1NN=O | -8.25% | -23.9% | -23.8% | 10% | -20.2% | 13.6% |
| C[N+]1([O-])C2CCC1CC(O)C2 (stereo unspecified) | 4.1% | 7.55% | 1.45% | 16.2% | -2.5% | 17.4% |
| CNC(=O)C(Cl)Cl | 12.8% | 4.85% | 11.7% | 0.95% | -8.1% | 6.15% |
| O=C(NC1CCCCC1)C(Cl)(Cl)Cl | -3.1% | -18.3% | -1.85% | -52% | -4.75% | -5.2% |
| CN(C)C(=O)Sc1c(Cl)cc(Cl)cc1S(=O)(=O)F | 43.1% | 6.9% | 56% | 32.6% | -3.2% | 20.6% |
| c1ccc2nc(-c3ccc4ccccc4n3)ccc2c1 | -5.95% | -7.45% | -3.4% | -49.4% | -13.7% | -12.2% |
| N#CNC(N)=S | -13.8% | -10.3% | -10.3% | -8.7% | -14.3% | -8.35% |
| CC(C)(C)[CH2][Sn]([Cl])([CH2]C(C)(C)C)[CH2]C(C)(C)C | 99% (active) | 99.3% (active) | 21.8% | 99% (active) | 99.2% (active) | 99% (active) |
| COc1ccc(CCN2CCOCC2)cc1 | 31.9% | 2.15% | 47.8% | 9.25% | 34% | 34.2% |
| CC(=O)[O-].CC(=O)[O-].[Mn+2].c1ccc(/C(=N\Nc2ccccn2)c2ccccn2)cc1 | 87.8% (active) | 91.5% (active) | 90.5% (active) | 84.2% (active) | 89.2% (active) | 89.4% (active) |
| C#CCOCC(O)C[As](=O)(O)c1cccc(Cl)c1 (stereo unspecified) | 5.85% | 16.5% | 7.9% | -5.3% | 10.7% | -8.75% |
| CCC(=O)N/N=C(\N)N[N+](=O)[O-] | -16.1% | -6.55% | -20.5% | -83.6% | -3.1% | -9.65% |
| CCCCCCCCCCCCCCCCS(=O)(=O)c1ccc(S(=O)(=O)F)cc1NC(=O)C(F)(F)F | -22.4% | -9.9% | -3.6% | 24.1% | 12.6% | 8.2% |
| Clc1ccc(NC2=NCCS2)cc1Cl | -9% | -22.8% | 41.4% | -7.55% | -3.05% | 10.9% |
| OC1(c2ccccc2)C2CCN(CC2)C1CN1CCOCC1 (stereo unspecified) | -23.6% | -30.7% | -20.6% | 4.05% | 13.3% | 7.95% |

| SMILES | growth inhibition [1] | growth inhibition [2] | growth inhibition [3] | growth inhibition [4] | growth inhibition [5] | growth inhibition [6] |
| --- | --- | --- | --- | --- | --- | --- |
| CO[C@@]12[C@@H]3N[C@@H]3CN1C1=C(C(=O)C(NCCC#N)=C(C)C1=O)[C@@H]2COC(N)=O | -15.8% | 13.2% | -13.1% | 10.6% | -5.3% | 55.6% |
| ClCCN(CCCl)c1ccc(/C=N\N=C\c2ccncc2)cc1 | 4.35% | -3.95% | 6.15% | -8.5% | 0.95% | -1.8% |
| Cc1ccc(C)c(OP(=O)(Oc2cc(C)ccc2C)Oc2cc(C)ccc2C)c1 | -29.8% | -42.5% | -15.6% | 8.85% | -18% | -36.9% |
| COS(=O)(=O)c1ccc(C)cc1 | 24.2% | -1.85% | -8.2% | 12.7% | -7.7% | -3.75% |
| C/C=C/CC1(CC)C(=O)NC(=O)NC1=O | 16.9% | 10.9% | 11.8% | 16.6% | 2% | 8.1% |
| C/C=C1\C[C@@H]2C(OC)Nc3cc(O)c(OC)cc3C(=O)N2C1 (stereo partly specified) | 77.5% (active) | 70.7% (active) | 84% (active) | 56.9% | 81.3% (active) | 31.7% |
| O=C(Nc1cccc(S(=O)(=O)F)c1)c1cccc([N+](=O)[O-])c1 | 96.5% (active) | 94.8% (active) | 98.5% (active) | 91.7% (active) | 95.6% (active) | 96.8% (active) |
| CC(=O)OC1CCC2(CO)C(CCC3C4CCC(=O)C4(C)CCC32)C1 (stereo unspecified) | 14.1% | -4.25% | 0.3% | 11.9% | 5.3% | 21.8% |
| CCOC(=S)S.[Pb] | 18.9% | 21.8% | 27.2% | 13.6% | 26.2% | 9.7% |
| CCC1(c2ccc(C)cc2)C(=O)NC(=S)NC1=O | 6.1% | -8.15% | 17.2% | 28.6% | 14% | 11.8% |
| CC(=O)C(Sc1ccccc1[N+](=O)[O-])C(C)=O.[Co] | 33.2% | 9.5% | 4.75% | -1.3% | 6.45% | 15.8% |
| Cc1ccc(NN=O)nc1 | -13.9% | 3.15% | -3.9% | 15.2% | -10.6% | -13.8% |
| O=NNc1cncc(Cl)n1 | -11.2% | -3.5% | -5.35% | -17.9% | -0.4% | -6.05% |
| CCOP(=O)(OCC)SC#N | 15.1% | -2.85% | -6.4% | 6.5% | -1.05% | 16.1% |
| C=C1C(=O)OC2/C=C(\C)CC/C=C(/C)CC(OC(=O)/C(=C/CO)CO)C12 (stereo unspecified) | 6.3% | -11.6% | 14.7% | 13% | -6% | -54.7% |
| CCc1c2c(c(C)n1C)C(c1ccccc1)=NCC(=O)N2 | 8.1% | 21.1% | 21.7% | -7.1% | 13.4% | 3% |
| C[N+]1(CCCl)CCc2ccc([N+](=O)[O-])cc2C1 (stereo unspecified) | -36.9% | -35.5% | 6.95% | 0.8% | 9.3% | -13.8% |
| COc1ccc(C(C#N)C(C)=O)cc1 (stereo unspecified) | 6.75% | 4.85% | 12.4% | 4.45% | -3.9% | -12.4% |

Reference: PubChem BioAssay (NCI)
